# Source: PubChem BioAssay (Tox21)
# Several values for one entry are separate records, joined by “and”; a condition that tells them apart may be missing. Equal entries are not always repeated. Inconclusive results are not listed. A call without a number means that no potency is given here. Where a structure was tested more than once in an assay, its records may differ in their call. Activity calls are given as the source filed them. Unless noted, calls come from the whole dose curve; as a rule, active = well fitted curve in the direction sought with a large enough effect in the repeat runs; inconclusive = weak or mixed curves; inactive = no such curve, though single readings can be large; an effect the other way counts as inactive or inconclusive.
# Columns and labels:
# [1] = molecular target: Acetylcholinesterase (Homo sapiens) (UniProt P22303); test: Acetylcholinesterase (AChE) small molecule antagonists: fluorescence cell-based qHTS assay (AID 1347398; calls by dose curve; note: nearly all actives have a fitted effect of over 50% in size); details: Potency: AChE activity
# How it was run: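 Read-out is Thiolite Green fluorescence at Ex/Em = 490/520 nm, formed by reaction with thiocholine released when cellular AChE in SH-SY5Y cells hydrolyzes acetylthiocholine. Compounds were preincubated 30 min at 37 C before substrate.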
# [2] = molecular target: Acetylcholinesterase (Homo sapiens) (UniProt P22303); test: Acetylcholinesterase (AChE) small molecule antagonists: enzyme-based qHTS assay with human liver microsomes (AID 1347399; calls by dose curve; note: nearly all actives have a fitted effect of over 60% in size); details: Potency: qHTS inhibition
# How it was run: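 Recombinant human AChE (50 mU/mL in the enzyme mix) and human liver microsomes (0.25 mg/mL final) were preincubated with compound and NADPH (0.25 mg/mL final) for 30 min at 37 C. Acetylthiocholine/DTNB was then added; thiocholine was read colorimetrically after 10 min at room temperature.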
# [3] = molecular target: Cytochrome P450 2D6 (Homo sapiens) (UniProt P10635); test: Cytochrome P450 Family 2 Subfamily D Member 6 (CYP2D6) small molecule antagonists: luciferase reporter qHTS assay (AID 1671196); note: nearly all actives have a fitted effect of over 50% in size; note: potency is the fitted concentration of half-maximal effect
# How it was run: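 Cell-free P450-Glo system: CYP2D6 with proluciferin substrate was pre-incubated with compound for 10 min, then reacted with NADPH regeneration for 1 h at room temperature. Luciferin product was detected after 20 min, and data were reported as relative luminescence units.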
# [4] = molecular target: Cytochrome P450 2C19 (Homo sapiens) (UniProt P33261); test: Cytochrome P450 Family 2 Subfamily C Member 19 (CYP2C19) small molecule antagonists: luciferase reporter qHTS assay (AID 1671197); note: nearly all actives have a fitted effect of over 65% in size; note: potency is the fitted concentration of half-maximal effect
# How it was run: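 Enzyme-substrate mix with proluciferin substrate (P450-Glo CYP2C19 system) preincubated with compounds 10 min at room temperature; NADPH regeneration solution added, 37C for 1 h; detection reagent stops reaction, luminescence read after 20 min. Ketoconazole positive control.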
# [5] = molecular target: Cytochrome P450 2C9 (Homo sapiens) (UniProt P11712); test: Cytochrome P450 Family 2 Subfamily C Member 9 (CYP2C9) small molecule antagonists: luciferase reporter qHTS assay (AID 1671198); note: nearly all actives have a fitted effect of over 50% in size; note: potency is the fitted concentration of half-maximal effect
# How it was run: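 Enzyme-substrate mix preincubated with compound 10 min at room temperature; reaction started with NADPH regeneration solution, 1 h 37C. Luminescent luciferin product read after 20 min detection reagent.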
# [6] = molecular target: Cytochrome P450 1A2 (Homo sapiens) (UniProt P05177); test: Cytochrome P450 Family 1 Subfamily A Member 2 (CYP1A2) small molecule antagonists: luciferase reporter qHTS assay (AID 1671199); note: nearly all actives have a fitted effect of over 50% in size; note: potency is the fitted concentration of half-maximal effect
# How it was run: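 P450-Glo CYP1A2 enzyme–proluciferin substrate mix with compound 10 min at room temperature, then NADPH regeneration 1 h at room temperature. Luciferin detection reagent added, luminescence read after 20 min; furafylline positive control.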
# [7] = molecular target: Cytochrome P450 3A4 (Homo sapiens) (UniProt P08684); test: Cytochrome P450 Family 3 Subfamily A Member 4 (CYP3A4) small molecule antagonists: luciferase reporter qHTS assay (AID 1671201); note: nearly all actives have a fitted effect of over 50% in size; note: potency is the fitted concentration of half-maximal effect
# How it was run: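 Setup: enzyme-substrate mix, compound pin transfer, 10 min RT. Reaction: NADPH regeneration solution, 1 h RT. Readout: detection reagent stops turnover, luminescence measured after 20 min, expressed in relative luminescence units.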
# [8] = molecular target: Voltage-gated inwardly rectifying potassium channel KCNH2 (Homo sapiens) (UniProt Q12809); test: Human Ether-a-go-go-Related Gene (hERG) channel small molecule antagonists: fluorescence cell-based qHTS assay (AID 1671200); note: nearly all actives have a fitted effect of over 50% in size; note: potency is the fitted concentration of half-maximal effect
# How it was run: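 Measured: Tl+ flux via fluorescence (480/540 nm) in hERG-expressing U2OS cells after 1 h dye loading at room temperature.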
# Chain of Cytochrome P450 3A4 (Homo sapiens) (P08684 whole entry, looked up): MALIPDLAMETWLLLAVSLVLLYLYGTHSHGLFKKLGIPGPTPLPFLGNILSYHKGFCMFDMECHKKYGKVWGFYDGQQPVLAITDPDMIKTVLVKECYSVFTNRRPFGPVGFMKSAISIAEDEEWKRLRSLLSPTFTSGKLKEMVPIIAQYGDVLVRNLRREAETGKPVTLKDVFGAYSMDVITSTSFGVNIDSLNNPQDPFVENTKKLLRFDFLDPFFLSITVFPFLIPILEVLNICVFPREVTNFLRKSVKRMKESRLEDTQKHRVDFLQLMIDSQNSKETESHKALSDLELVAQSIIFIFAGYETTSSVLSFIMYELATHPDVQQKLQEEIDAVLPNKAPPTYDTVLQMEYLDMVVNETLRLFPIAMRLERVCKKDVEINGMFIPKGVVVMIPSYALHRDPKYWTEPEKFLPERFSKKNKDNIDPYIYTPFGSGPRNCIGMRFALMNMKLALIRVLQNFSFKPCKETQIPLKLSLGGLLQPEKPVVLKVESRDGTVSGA
# Chain of Acetylcholinesterase (Homo sapiens) (P22303 whole entry, looked up): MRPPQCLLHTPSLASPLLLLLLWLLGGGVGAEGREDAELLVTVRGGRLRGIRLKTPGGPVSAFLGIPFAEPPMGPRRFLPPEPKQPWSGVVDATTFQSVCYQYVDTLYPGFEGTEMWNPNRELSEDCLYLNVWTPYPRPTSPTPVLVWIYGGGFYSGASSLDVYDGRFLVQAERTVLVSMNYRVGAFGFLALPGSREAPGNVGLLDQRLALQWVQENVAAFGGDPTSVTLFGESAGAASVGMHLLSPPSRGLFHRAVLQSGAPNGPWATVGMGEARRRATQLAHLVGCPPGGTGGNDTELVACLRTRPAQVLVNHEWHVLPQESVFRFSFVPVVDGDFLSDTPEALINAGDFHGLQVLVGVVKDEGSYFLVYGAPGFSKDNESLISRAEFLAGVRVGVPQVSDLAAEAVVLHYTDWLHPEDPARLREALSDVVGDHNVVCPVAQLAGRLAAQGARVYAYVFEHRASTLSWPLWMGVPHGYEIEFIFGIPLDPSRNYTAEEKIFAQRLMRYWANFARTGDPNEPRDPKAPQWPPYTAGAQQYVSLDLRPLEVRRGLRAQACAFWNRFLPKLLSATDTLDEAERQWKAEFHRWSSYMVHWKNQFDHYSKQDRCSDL
# Chain of Cytochrome P450 2C9 (Homo sapiens) (P11712 whole entry, looked up): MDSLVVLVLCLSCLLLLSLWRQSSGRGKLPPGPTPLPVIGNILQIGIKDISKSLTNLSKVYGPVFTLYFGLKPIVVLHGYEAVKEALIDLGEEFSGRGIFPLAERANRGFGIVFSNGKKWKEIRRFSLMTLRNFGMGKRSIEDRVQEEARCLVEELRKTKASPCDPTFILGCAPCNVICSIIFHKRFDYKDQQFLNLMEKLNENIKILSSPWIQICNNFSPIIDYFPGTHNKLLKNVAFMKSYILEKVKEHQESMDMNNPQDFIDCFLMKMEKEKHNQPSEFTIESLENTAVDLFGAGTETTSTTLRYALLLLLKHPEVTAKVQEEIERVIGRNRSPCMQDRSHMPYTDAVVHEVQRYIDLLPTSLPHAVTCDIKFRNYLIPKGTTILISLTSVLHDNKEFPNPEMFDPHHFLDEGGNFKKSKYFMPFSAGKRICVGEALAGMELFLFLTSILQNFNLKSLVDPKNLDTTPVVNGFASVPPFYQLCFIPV
# Chain of Cytochrome P450 2D6 (Homo sapiens) (P10635 whole entry, looked up): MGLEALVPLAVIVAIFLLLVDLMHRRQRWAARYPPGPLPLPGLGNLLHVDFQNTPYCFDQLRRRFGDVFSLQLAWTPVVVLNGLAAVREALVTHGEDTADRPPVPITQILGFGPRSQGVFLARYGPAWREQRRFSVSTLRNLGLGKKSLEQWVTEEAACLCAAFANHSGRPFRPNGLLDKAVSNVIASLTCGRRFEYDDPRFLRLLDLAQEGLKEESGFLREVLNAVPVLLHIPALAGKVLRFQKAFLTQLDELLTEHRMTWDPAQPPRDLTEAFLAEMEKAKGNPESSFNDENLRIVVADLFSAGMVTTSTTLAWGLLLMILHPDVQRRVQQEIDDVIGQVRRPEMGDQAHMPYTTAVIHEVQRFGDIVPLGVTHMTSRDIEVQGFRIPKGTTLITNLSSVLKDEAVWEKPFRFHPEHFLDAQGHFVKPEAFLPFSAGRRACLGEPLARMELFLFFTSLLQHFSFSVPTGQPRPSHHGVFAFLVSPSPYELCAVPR
# Chain of Cytochrome P450 1A2 (Homo sapiens) (P05177 whole entry, looked up): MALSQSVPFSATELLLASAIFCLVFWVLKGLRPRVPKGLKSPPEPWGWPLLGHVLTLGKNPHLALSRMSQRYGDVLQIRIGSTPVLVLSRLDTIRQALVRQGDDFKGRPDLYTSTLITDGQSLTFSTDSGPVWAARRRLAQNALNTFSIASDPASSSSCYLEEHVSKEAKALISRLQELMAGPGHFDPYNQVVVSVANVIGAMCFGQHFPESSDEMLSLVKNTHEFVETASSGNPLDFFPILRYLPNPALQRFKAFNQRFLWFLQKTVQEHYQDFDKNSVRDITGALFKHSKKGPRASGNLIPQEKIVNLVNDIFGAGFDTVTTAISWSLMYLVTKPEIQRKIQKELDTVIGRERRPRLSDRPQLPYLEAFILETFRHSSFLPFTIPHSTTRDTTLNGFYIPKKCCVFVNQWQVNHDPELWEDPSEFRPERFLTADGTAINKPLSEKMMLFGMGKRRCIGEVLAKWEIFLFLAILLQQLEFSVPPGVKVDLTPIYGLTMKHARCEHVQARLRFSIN
# Chain of Voltage-gated inwardly rectifying potassium channel KCNH2 (Homo sapiens) (Q12809 whole entry, looked up): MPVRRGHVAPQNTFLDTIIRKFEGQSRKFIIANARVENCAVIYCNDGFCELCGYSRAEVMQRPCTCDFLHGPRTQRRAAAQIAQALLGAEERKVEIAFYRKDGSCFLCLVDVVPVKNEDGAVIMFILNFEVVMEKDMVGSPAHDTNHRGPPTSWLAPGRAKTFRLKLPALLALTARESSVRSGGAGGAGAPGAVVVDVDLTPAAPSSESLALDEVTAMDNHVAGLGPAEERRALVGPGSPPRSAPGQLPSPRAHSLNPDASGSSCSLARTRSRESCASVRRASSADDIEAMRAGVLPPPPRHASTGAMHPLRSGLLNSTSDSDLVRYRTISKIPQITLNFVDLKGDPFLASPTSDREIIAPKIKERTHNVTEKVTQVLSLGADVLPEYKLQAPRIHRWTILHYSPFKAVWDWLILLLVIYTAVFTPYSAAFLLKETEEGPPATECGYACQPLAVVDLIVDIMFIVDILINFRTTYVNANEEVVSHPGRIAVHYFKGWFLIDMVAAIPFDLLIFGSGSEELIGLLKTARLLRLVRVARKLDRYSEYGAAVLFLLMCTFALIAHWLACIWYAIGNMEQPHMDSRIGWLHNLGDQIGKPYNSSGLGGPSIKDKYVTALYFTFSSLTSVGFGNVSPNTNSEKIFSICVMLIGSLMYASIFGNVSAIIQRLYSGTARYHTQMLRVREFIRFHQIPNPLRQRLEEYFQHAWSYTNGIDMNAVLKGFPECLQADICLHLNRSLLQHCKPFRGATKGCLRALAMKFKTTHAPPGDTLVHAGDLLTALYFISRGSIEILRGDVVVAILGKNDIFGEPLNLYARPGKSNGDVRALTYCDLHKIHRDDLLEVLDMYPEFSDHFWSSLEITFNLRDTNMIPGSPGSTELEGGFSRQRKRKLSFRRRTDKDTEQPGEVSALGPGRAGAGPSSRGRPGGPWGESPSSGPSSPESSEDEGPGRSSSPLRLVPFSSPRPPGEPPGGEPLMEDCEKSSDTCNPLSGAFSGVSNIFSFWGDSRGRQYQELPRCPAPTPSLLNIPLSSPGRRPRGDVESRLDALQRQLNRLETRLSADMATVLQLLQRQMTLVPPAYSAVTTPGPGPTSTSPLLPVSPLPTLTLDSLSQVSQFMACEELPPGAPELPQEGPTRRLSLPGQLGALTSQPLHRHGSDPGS
# Chain of Cytochrome P450 2C19 (Homo sapiens) (P33261 whole entry, looked up): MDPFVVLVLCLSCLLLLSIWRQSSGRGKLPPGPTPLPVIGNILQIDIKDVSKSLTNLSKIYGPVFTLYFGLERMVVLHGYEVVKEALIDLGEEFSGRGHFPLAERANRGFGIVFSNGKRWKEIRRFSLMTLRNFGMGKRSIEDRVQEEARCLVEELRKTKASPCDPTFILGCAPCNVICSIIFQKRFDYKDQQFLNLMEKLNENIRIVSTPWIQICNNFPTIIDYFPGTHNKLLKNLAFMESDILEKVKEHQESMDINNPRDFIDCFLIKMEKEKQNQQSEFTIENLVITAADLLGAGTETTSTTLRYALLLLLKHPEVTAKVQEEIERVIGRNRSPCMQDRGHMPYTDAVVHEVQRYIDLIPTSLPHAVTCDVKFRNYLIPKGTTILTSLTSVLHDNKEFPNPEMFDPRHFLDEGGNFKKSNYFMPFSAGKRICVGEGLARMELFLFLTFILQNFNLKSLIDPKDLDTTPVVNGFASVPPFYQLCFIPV
SMILES,Potency [1],Potency [2],Potency [3],Potency [4],Potency [5],Potency [6],Potency [7],Potency [8]
CC(C)CC(C)(c1ccc(O)cc1)c1ccc(O)cc1,inactive,inactive,inactive,35.7 µM (active) and 22.4 µM (active),28.3 µM (active) and 17.8 µM (active),inactive,17.9 µM (active) and 31.7 µM (active),
Cc1cc(SCc2sc(-c3ccc(C(F)(F)F)c(F)c3)nc2C)ccc1OCC(=O)O,inactive,inactive,inactive,inactive,35.6 µM (active),,inactive,inactive
C[C@H]1O[C@@H](O[C@H]2[C@@H](O)C[C@H](O[C@H]3[C@@H](O)C[C@H](O[C@H]4CC[C@@]5(C)[C@H](CC[C@@H]6[C@@H]5CC[C@]5(C)[C@@H](C7=CC(=O)OC7)CC[C@]65O)C4)O[C@@H]3C)O[C@@H]2C)C[C@H](O)[C@@H]1O,inactive,inactive,inactive,inactive,inactive,,inactive,inactive
O=[N+]([O-])c1ccc2ccc3cccc4ccc1c2c34,inactive,inactive,31.7 µM (active),inactive,inactive,0.224 µM (active),inactive,inactive
O=C(NC(=O)c1c(F)cccc1F)Nc1cc(Cl)c(OC(F)(F)C(F)F)c(Cl)c1,inactive,inactive,inactive,79.6 µM (active),39.9 µM (active),,inactive,inactive
CCOC(=O)CC(=O)CCl,inactive,inactive,inactive,inactive,inactive,,inactive,inactive
N#CCCO,inactive,inactive,inactive,inactive,inactive,inactive,inactive,inactive
CCC(C)c1cc([N+](=O)[O-])cc([N+](=O)[O-])c1OC(=O)C=C(C)C (stereo not drawn),inactive,inactive,inactive,35.6 µM (active),35.6 µM (active),35.6 µM (active),inactive,
ClC1=C(Cl)C2(Cl)C3C(Cl)C=CC3C1(Cl)C2(Cl)Cl (stereo not drawn),inactive,inactive,inactive,8.98 µM (active) and 20 µM (active),35.6 µM (active),,5.05 µM (active) and 11.2 µM (active),21.9 µM (active)
O=C(CCl)Nc1ccccc1,inactive,inactive,39.9 µM (active),inactive,inactive,,inactive,inactive
Cc1cc(C)cc(OP(=O)(Oc2cc(C)cc(C)c2)Oc2cc(C)cc(C)c2)c1,inactive,inactive,inactive,9.08 µM (active),5.73 µM (active),22.8 µM (active),2.03 µM (active),
O=C(O)C1C2CCC(O2)C1C(=O)O (stereo not drawn),inactive,inactive,inactive,36 µM (active) and inactive,inactive,inactive,inactive,inactive
N#CCCSCCC#N,inactive,inactive,inactive,inactive,inactive,,inactive,inactive
N#CCc1ccc(Cl)cc1,inactive,inactive,inactive,39.9 µM (active),inactive,31.7 µM (active),inactive,inactive
O=C(CCl)C(Cl)Cl,inactive,inactive,40.3 µM (active),56.9 µM (active),40.3 µM (active),,inactive,inactive
CC(Cc1ccc(C(C)(C)C)cc1)CN1C[C@@H](C)O[C@@H](C)C1 (stereo partly drawn),inactive,inactive,8.94 µM (active),31.7 µM (active),35.6 µM (active),39.9 µM (active),22.4 µM (active),12.3 µM (active)
CC(C)[C@H](C(=O)O[C@H](C#N)c1cccc(Oc2ccccc2)c1)c1ccc(Cl)cc1,inactive,inactive,inactive,7.96 µM (active),5.63 µM (active),,inactive,inactive
CCC[CH2][Sn]([CH2]CCC)([CH2]CCC)[O]C(=O)c1ccccc1,inactive,inactive,1.12 µM (active),1.59 µM (active),12.6 µM (active),,35.6 µM (active),4.9 µM (active)
CCC(C)(C)C(=O)OC1=C(c2ccc(Cl)cc2Cl)C(=O)OC12CCCCC2,inactive,inactive,inactive,,31.7 µM (active),,14.2 µM (active),inactive
CC(=[OH+])/C=C(/C)[O-].CC(=[OH+])/C=C(\C)[O-].CC(=[OH+])/C=C(\C)[O-].[Fe],inactive,inactive,,inactive,inactive,inactive,inactive,inactive
CCCN(CCC)CCc1c[nH]c2ccccc12,inactive,inactive,0.351 µM (active),,inactive,27.9 µM (active),inactive,
CC(=O)c1cc(C(C)(C)C)cc2c1CCC2(C)C,inactive,inactive,inactive,inactive,,31.7 µM (active),inactive,inactive
CCCN(CC)CC1COC2(CCC(C(C)(C)C)CC2)O1 (stereo not drawn),inactive,inactive,,11.2 µM (active),,,,
O=C(O)COc1nc(Cl)c(Cl)cc1Cl,inactive,inactive,6.48 µM (active),,51.5 µM (active),,,inactive
Clc1ccc(-c2ccccc2)cc1,inactive,inactive,inactive,,inactive,39.9 µM (active),inactive,inactive
[CH3][Hg][Cl],inactive,inactive,inactive,,,inactive,39.8 µM (active),24.5 µM (active)
